# The campaign covered roughly 69,000 compounds. About 8,600 (12%) showed an effect of 50% or more. This is one part of a sample in which strong results are shown more often than they occur.
# System: Plasmodium berghei
# Assay: Screen against P. berghei liver stage (PbLuc), transformed with Luciferase, at 10uM
# Assay type: functional, HepG2
# Details: tested at 10 uM
row,Compound,INHIBITION [%]
1,O=C(c1ccco1)N1CCC2(CCC(=O)N2Cc2ccccc2)CC1,33.4
2,CC(=O)c1cnc(NCCN2CCCC2)nc1C,33.1
3,COc1cc(-c2nc3c([nH]2)CCCNC3=O)ccc1OC(C)C,-125
4,Cc1cc(C)c(NC(=O)Nc2cnn(CC(O)CN(C)C)c2)c(C)c1 (configuration not stated),35.4
5,CN(Cc1ncc[nH]1)C(=O)C(C)(C)NC(=O)c1cccs1,9.79
6,Cc1ccc(C(=O)NCCNc2ncccc2C#N)c(=O)[nH]1,-58.7
7,CCSCCC(C)N(C)C(=O)c1ccc2nncn2c1 (configuration not stated),34.7
8,Cn1cc(CN(Cc2cccc(-n3cccn3)c2)C2CC2)cn1,49
9,CN(Cc1cccs1)C(=O)c1ccc(=O)n(C)c1,53.3
10,Cn1nccc1C(=O)N1Cc2ccccc2OC2(CCOCC2)C1,29.2
11,CC(=O)NC1CCN(c2cnc(C3CCNCC3)cn2)CC1,18.3
12,CC(=O)N1CCCC1c1nc(CN(C)C(=O)C(C)C)cc(N(C)C)n1 (configuration not stated),23.9
13,COC(=O)c1ccc(S(=O)(=O)NCC(O)c2sccc2C)cc1 (configuration not stated),-11.8
14,Cc1csc(CCNC(=O)Nc2cc(C(F)(F)F)c[nH]c2=O)n1,22
15,CN(C)[C@@H]1CO[C@H](CNC(=O)Nc2ccccc2)[C@H]1O,11.6
16,COCCNC(=O)[C@H]1CN(c2nnc(C)s2)C[C@H]2OCC[C@@H]12,52.9

row,Compound,INHIBITION [%]
1,CCN(Cc1cccc2c1OCCO2)C(=O)NC(C)(C)C,51.1
2,CCN(CC1CCCO1)C(=O)Nc1cccc(Cl)c1OC (configuration not stated),26.4
3,Cc1nccn1C1CCCN(C(=O)c2ccc3c(c2)CCC3)C1 (configuration not stated),-0.96
4,Cc1cc(Br)c(O)c(-c2nc(N3CCCCC3)sc2C)c1,64.9
5,CC(C)c1nccn1-c1cccc(C2CCCN(C3CCCC3)C2)n1 (configuration not stated),35.3
6,CO[C@H]1CN(S(=O)(=O)c2ccccc2F)C[C@@]12CCCO2,3.48
7,CC(C)C[C@@H](N)C(=O)N(C)Cc1csc(C(C)C)n1,-40.5
8,CN(C(=O)CSc1ncc[nH]1)C1CC1,53.9
9,CSCc1cccc(S(=O)(=O)N2CCCC2)c1,33.3
10,CCc1ccc(NC(=O)N2C[C@@H]3C[C@H](C(=O)NC(C)C)[C@H](C2)O3)cc1,-31.1
11,COCCN1C2(CCN(CC3CC3)C2)c2ccccc2S1(=O)=O (configuration not stated),-54.9
12,Cc1nn(C)c(C)c1S(=O)(=O)NCC(C)(O)c1ccc2c(c1)OCO2 (configuration not stated),34.3
13,CC(=O)N1CC[C@@H]2O[C@H](C(=O)Nc3nc(C)cs3)C[C@@H]21,-24.1
14,Cc1ccc(C(=O)NC2CCN(CC(=O)N(C)c3ccccc3)CC2)o1,7.27
15,OCCN1CCN(Cc2coc(-c3ccccc3)n2)CC1,59
16,CN(Cc1cscn1)C1CCCN(c2cccnn2)C1 (configuration not stated),15.5

# From ChEMBL document CHEMBL4513216, “Probing the Open Global Health Chemical Diversity Library for Multistage-Active Starting Points for Next-Generation Antimalarials” (ACS Infect Dis, 2020)
